# Paper PMC7862700, “An all-to-all approach to the identification of sequence-specific readers for epigenetic DNA modifications on cytosine”
# Assays:
# Experiment in all cases: DAPPL (digital affinity profiling via proximity ligation, sequencing); 10 mM Tris-HCl pH 7.5, 50 mM NaCl, 1 mM DTT, 4% glycerol, room temperature, 30 min; GST-TFs on glutathione beads, 16-mer random dsDNA library, 0.1% formaldehyde crosslink after washing; high values mean tight binding
# FLI1 = molecular target: T1, FLI1 (Homo sapiens, UniProt Q01543 1-452); details: protein: recombinant; tags: N-terminal GST; dsDNA, one strand shown
# T1 sequence: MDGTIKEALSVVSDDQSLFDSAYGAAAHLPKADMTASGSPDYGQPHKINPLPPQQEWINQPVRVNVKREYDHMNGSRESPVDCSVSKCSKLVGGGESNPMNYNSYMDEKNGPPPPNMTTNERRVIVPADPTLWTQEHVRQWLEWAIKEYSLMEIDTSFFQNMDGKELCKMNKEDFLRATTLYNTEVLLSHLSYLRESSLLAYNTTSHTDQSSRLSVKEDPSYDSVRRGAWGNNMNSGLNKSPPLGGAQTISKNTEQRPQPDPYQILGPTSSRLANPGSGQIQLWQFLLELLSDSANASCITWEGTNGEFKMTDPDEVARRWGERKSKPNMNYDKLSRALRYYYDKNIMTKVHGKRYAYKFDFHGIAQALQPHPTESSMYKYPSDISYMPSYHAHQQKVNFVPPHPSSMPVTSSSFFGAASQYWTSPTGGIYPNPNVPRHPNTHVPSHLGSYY
# Method in brief: (§1)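 Beads coated with glutathione captured GST-fused human transcription factors that had been expressed in yeast, and the factors were then given DNA barcodes and pooled with a tag-only sample. The pools were incubated with 200 nmole of a random double-stranded 16-mer DNA library in Tris/NaCl/DTT/glycerol buffer for 30 min at room temperature, washed, crosslinked with 0.1% formaldehyde and proximity-ligated with BsaI/T4 ligase at 37 °C for 1 h. PCR amplification and Illumina NextSeq500 sequencing came last. Binding signal is each hexamer's read frequency for a factor divided by its frequency for the tag-only sample.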
# ELK1 = molecular target: T2, ELK1 (Homo sapiens, UniProt P19419 1-428); details: protein: recombinant; tags: N-terminal GST; dsDNA, one strand shown
# T2 sequence: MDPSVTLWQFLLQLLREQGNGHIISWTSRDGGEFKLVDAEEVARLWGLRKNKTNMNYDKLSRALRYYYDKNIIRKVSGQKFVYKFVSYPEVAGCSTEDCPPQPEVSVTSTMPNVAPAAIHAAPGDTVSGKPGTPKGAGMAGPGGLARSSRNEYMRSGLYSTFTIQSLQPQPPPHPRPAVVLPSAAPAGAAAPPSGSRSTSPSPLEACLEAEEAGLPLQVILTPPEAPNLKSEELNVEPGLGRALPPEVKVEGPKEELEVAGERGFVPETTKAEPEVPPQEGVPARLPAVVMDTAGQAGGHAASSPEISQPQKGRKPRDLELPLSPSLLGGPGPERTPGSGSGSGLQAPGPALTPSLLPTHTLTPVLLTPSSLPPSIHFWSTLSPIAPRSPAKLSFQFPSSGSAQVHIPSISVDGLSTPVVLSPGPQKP
# Method in brief: as §1
# GABPA = molecular target: T3, GABPA (Homo sapiens, UniProt Q06546 1-454); details: protein: recombinant; tags: N-terminal GST; dsDNA, one strand shown
# T3 sequence: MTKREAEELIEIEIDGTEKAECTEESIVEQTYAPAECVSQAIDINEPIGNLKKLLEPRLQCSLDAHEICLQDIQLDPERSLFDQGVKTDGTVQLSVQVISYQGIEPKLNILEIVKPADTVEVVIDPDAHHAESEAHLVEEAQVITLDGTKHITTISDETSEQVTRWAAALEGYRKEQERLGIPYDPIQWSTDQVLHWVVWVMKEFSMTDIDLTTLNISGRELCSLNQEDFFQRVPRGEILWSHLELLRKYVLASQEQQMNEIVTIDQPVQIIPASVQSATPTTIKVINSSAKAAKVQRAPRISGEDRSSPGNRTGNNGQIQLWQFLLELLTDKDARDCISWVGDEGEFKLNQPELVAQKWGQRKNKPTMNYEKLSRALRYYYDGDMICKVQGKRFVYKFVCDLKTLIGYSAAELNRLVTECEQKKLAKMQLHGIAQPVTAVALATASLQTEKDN
# Method in brief: as §1
# ERG = molecular target: T4, ERG (Homo sapiens, UniProt P11308 1-479); details: protein: recombinant; tags: N-terminal GST; dsDNA, one strand shown
# T4 sequence: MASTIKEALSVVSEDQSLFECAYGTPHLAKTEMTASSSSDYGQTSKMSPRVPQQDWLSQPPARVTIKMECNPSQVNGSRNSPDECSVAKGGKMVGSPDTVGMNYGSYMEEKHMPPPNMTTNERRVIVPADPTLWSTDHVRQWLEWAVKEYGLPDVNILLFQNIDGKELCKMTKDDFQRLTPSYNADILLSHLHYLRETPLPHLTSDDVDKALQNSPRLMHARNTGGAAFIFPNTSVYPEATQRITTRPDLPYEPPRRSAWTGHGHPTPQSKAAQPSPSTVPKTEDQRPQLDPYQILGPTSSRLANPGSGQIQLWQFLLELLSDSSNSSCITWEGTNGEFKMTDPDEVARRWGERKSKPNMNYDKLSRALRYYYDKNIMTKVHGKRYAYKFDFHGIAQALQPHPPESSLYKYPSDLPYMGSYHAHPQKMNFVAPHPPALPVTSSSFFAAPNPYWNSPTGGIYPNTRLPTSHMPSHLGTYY
# Method in brief: as §1
# ELF1 = ELF1 (Homo sapiens, UniProt P32519 1-619); details: protein: recombinant; tags: N-terminal GST; dsDNA, one strand shown
# Sequence of ELF1 (P32519 whole entry): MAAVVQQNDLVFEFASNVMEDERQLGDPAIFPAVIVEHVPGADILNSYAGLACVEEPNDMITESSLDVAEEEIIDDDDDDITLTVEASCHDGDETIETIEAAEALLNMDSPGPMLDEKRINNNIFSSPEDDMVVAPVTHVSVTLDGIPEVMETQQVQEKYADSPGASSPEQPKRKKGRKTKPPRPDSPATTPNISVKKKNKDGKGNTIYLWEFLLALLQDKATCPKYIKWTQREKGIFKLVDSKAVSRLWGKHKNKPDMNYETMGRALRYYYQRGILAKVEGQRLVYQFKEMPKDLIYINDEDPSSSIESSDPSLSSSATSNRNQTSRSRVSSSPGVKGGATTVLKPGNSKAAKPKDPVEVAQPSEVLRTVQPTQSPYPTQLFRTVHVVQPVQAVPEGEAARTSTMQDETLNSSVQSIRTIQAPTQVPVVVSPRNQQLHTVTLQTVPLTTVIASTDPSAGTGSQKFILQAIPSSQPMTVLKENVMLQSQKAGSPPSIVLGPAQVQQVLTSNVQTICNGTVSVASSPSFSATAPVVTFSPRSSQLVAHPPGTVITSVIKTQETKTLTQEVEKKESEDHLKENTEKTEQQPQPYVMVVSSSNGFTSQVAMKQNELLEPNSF
# Method in brief: as §1
# EHF = molecular target: T5, EHF (Homo sapiens, UniProt Q9NZC4 1-300); details: protein: recombinant; tags: N-terminal GST; dsDNA, one strand shown
# T5 sequence: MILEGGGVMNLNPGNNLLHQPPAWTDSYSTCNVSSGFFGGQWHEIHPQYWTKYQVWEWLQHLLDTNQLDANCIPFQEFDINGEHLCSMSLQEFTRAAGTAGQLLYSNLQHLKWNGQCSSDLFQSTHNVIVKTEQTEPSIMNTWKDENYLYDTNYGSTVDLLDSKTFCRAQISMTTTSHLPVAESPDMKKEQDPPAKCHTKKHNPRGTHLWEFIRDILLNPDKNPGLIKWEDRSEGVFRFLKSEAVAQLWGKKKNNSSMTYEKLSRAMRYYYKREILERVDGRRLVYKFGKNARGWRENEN
# Method in brief: as §1
# SPI1 = SPI1 (Homo sapiens, UniProt P17947 1-270); details: protein: recombinant; tags: N-terminal GST; dsDNA, one strand shown
# Method in brief: as §1
# SPIB = SPIB (Homo sapiens, UniProt Q01892 1-262); details: protein: recombinant; tags: N-terminal GST; dsDNA, one strand shown
# Sequence of SPIB (Q01892 whole entry): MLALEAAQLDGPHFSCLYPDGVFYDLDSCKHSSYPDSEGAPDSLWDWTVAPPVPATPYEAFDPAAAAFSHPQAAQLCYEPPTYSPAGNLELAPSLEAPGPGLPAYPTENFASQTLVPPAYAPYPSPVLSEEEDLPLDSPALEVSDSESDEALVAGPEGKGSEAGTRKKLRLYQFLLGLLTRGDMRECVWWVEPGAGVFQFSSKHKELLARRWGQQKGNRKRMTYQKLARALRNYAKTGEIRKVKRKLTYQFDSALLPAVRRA
# Method in brief: as §1
# ELK3 = molecular target: T6, ELK3 (Homo sapiens, UniProt P41970 1-407); details: protein: recombinant; tags: N-terminal GST; dsDNA, one strand shown
# T6 sequence: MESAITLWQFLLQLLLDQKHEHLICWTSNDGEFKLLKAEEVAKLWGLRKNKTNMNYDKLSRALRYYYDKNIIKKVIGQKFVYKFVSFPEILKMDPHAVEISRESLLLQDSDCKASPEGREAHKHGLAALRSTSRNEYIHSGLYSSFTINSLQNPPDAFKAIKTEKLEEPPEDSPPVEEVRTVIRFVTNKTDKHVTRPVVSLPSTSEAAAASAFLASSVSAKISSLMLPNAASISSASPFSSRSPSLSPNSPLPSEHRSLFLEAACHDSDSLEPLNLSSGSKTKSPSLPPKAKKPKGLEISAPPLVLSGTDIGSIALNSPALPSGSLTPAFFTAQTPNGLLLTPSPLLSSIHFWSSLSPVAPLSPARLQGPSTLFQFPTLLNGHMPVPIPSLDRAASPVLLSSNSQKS
# Method in brief: as §1
# FEV = molecular target: T7, FEV (Homo sapiens, UniProt Q99581 1-238); details: protein: recombinant; tags: N-terminal GST; dsDNA, one strand shown
# T7 sequence: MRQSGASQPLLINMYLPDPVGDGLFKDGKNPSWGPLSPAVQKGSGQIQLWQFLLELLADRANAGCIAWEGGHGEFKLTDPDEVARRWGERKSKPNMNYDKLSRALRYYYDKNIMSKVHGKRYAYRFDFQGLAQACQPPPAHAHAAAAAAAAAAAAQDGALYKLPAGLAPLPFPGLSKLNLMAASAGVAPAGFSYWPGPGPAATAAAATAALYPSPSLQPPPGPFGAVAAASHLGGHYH
# Method in brief: as §1
# ETV5 = ETV5 (Homo sapiens, UniProt P41161 1-510); details: protein: recombinant; tags: N-terminal GST; dsDNA, one strand shown
# Sequence of ETV5 (P41161 whole entry): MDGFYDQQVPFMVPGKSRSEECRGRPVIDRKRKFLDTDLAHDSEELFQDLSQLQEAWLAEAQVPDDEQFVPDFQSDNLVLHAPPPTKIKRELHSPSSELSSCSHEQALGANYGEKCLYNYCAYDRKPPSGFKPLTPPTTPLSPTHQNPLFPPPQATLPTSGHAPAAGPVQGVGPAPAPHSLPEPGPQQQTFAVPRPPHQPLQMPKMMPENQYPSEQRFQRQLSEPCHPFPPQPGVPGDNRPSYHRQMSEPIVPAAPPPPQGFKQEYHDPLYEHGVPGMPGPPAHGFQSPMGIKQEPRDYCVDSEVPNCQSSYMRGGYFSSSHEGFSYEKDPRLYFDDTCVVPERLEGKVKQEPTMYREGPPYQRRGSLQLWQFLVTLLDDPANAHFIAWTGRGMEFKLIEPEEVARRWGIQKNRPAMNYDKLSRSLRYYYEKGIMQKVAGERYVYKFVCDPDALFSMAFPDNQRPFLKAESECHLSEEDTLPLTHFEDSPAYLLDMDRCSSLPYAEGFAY
# Method in brief: as §1
# HSF1 = HSF1 (Homo sapiens, UniProt Q00613 1-529); details: protein: recombinant; tags: N-terminal GST; chain copies: 3; dsDNA, one strand shown
# Sequence of HSF1 (Q00613 whole entry): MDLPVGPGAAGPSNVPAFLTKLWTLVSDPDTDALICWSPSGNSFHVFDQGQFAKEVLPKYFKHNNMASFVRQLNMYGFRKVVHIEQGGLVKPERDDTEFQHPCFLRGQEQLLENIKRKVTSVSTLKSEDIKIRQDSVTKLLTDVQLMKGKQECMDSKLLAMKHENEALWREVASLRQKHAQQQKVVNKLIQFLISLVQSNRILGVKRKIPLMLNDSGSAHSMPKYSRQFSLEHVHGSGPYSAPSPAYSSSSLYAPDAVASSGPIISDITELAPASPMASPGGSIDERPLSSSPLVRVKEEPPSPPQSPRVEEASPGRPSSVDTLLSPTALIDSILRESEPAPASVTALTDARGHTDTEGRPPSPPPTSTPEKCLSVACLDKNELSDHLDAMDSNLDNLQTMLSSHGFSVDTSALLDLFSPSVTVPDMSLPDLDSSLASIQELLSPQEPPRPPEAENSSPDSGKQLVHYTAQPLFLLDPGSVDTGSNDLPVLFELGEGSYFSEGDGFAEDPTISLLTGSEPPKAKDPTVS
# Method in brief: as §1
# SPIC = molecular target: T8, SPIC (Homo sapiens, UniProt Q8N5J4 1-248); details: protein: recombinant; tags: N-terminal GST; dsDNA, one strand shown
# T8 sequence: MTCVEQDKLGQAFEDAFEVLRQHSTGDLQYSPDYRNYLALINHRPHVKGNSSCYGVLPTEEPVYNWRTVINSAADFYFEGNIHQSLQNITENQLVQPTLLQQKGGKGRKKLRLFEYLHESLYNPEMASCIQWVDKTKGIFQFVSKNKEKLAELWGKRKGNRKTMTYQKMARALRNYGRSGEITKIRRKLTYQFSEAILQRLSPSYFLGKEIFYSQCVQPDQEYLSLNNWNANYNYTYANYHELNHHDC
# Method in brief: as §1
# ELF4 = ELF4 (Homo sapiens, UniProt Q99607 1-663); details: protein: recombinant; tags: N-terminal GST; dsDNA, one strand shown
# Sequence of ELF4 (Q99607 whole entry): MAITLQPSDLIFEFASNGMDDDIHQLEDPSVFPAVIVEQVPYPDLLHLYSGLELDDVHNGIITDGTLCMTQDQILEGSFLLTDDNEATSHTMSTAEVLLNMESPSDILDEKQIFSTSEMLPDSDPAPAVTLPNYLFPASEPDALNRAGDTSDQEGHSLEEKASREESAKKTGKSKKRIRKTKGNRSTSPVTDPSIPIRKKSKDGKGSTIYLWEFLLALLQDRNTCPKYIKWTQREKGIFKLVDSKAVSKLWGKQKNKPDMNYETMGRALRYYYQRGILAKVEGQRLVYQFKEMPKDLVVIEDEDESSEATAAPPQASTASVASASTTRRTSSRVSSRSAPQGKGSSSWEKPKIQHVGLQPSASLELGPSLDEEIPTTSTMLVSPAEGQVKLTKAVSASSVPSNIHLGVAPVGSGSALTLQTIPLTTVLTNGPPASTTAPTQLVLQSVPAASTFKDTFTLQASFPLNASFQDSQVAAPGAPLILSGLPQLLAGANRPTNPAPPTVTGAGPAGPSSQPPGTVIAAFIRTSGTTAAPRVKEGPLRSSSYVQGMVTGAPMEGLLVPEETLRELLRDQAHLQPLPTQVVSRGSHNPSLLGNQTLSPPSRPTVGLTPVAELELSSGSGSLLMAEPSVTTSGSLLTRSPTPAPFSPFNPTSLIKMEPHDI
# Method in brief: as §1
# ELK4 = molecular target: T9, ELK4 (Homo sapiens, UniProt P28324-2 1-405); details: protein: recombinant; tags: N-terminal GST; dsDNA, one strand shown
# T9 sequence: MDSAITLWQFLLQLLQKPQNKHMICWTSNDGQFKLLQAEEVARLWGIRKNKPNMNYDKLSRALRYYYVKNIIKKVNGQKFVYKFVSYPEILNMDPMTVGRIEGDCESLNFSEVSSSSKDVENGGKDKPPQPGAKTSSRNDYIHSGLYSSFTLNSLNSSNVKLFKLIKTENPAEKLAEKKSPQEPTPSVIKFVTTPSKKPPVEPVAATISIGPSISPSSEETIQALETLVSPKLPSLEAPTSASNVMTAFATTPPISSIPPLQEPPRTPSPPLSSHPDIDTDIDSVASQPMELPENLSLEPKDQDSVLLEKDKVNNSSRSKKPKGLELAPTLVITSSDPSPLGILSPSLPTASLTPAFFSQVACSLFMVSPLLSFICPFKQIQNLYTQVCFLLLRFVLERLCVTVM
# Method in brief: as §1
# ETV2 = molecular target: T10, ETV2 (Homo sapiens, UniProt O00321 1-342); details: protein: recombinant; tags: N-terminal GST; dsDNA, one strand shown
# T10 sequence: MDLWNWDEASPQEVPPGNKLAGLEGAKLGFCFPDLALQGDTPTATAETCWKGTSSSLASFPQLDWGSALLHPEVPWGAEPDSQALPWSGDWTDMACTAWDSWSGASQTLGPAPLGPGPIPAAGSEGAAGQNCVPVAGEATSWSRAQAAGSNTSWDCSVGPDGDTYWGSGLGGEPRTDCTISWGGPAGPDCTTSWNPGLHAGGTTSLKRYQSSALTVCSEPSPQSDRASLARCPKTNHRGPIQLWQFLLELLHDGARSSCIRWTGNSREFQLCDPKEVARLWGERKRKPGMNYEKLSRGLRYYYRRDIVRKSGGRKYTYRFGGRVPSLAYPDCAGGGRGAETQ
# Method in brief: as §1
# ELF3 = molecular target: T11, ELF3 (Homo sapiens, UniProt P78545 1-371); details: protein: recombinant; tags: N-terminal GST; dsDNA, one strand shown
# T11 sequence: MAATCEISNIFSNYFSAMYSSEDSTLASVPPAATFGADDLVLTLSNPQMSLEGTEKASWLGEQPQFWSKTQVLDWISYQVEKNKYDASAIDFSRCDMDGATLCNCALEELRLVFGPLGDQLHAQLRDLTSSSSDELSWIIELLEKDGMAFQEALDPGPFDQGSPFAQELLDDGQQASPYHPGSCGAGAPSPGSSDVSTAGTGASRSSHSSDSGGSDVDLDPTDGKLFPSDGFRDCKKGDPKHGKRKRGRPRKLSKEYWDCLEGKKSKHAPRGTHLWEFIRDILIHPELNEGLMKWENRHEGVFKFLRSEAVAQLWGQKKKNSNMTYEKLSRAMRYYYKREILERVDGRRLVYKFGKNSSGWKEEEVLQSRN
# Method in brief: as §1
# CRX = CRX (Homo sapiens, UniProt O43186 1-299); details: protein: recombinant; tags: N-terminal GST; dsDNA, one strand shown
# Sequence of CRX (O43186 whole entry): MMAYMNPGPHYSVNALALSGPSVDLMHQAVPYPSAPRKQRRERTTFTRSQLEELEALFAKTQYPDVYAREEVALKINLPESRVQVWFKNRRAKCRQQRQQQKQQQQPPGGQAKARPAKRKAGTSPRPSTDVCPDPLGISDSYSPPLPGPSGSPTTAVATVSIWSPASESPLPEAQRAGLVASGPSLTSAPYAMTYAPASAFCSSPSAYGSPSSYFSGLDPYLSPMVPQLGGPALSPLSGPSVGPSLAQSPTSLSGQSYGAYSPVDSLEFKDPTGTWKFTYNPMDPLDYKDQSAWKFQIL
# Method in brief: as §1
# ETV1 = ETV1 (Homo sapiens, UniProt P50549 1-477); details: protein: recombinant; tags: N-terminal GST; dsDNA, one strand shown
# Sequence of ETV1 (P50549 whole entry): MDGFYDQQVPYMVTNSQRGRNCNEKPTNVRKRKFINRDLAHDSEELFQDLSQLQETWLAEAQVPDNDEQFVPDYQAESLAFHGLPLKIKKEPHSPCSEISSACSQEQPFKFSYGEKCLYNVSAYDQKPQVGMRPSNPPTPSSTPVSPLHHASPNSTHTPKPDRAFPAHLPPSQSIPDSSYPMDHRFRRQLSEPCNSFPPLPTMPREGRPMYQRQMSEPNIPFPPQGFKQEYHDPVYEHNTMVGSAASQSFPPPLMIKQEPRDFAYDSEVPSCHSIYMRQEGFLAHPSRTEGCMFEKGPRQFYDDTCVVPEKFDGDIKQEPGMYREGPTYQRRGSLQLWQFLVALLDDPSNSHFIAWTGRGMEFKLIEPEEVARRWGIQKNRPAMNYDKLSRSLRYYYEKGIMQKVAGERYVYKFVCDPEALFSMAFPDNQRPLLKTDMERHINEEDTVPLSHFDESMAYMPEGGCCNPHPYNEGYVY
# Method in brief: as §1
sequence,measurement,setting,value
TATTTA,binding signal,FLI1,"1.48 fold enrichment (6-mer frequency, TF over GST control)"
same,binding signal,ELK1,"1.5 fold enrichment (6-mer frequency, TF over GST control)"
same,binding signal,GABPA,"1.39 fold enrichment (6-mer frequency, TF over GST control)"
same,binding signal,ERG,"1.38 fold enrichment (6-mer frequency, TF over GST control)"
same,binding signal,ELF1,"1.42 fold enrichment (6-mer frequency, TF over GST control)"
same,binding signal,EHF,"1.43 fold enrichment (6-mer frequency, TF over GST control)"
same,binding signal,SPI1,"1.46 fold enrichment (6-mer frequency, TF over GST control)"
same,binding signal,SPIB,"1.39 fold enrichment (6-mer frequency, TF over GST control)"
same,binding signal,ELK3,"1.61 fold enrichment (6-mer frequency, TF over GST control)"
same,binding signal,FEV,"1.4 fold enrichment (6-mer frequency, TF over GST control)"
same,binding signal,ETV5,"1.47 fold enrichment (6-mer frequency, TF over GST control)"
same,binding signal,HSF1,"1.75 fold enrichment (6-mer frequency, TF over GST control)"
same,binding signal,SPIC,"1.69 fold enrichment (6-mer frequency, TF over GST control)"
same,binding signal,ELF4,"1.45 fold enrichment (6-mer frequency, TF over GST control)"
same,binding signal,ELK4,"1.66 fold enrichment (6-mer frequency, TF over GST control)"
same,binding signal,ETV2,"1.43 fold enrichment (6-mer frequency, TF over GST control)"
same,binding signal,ELF3,"1.57 fold enrichment (6-mer frequency, TF over GST control)"
same,binding signal,CRX,"2.47 fold enrichment (6-mer frequency, TF over GST control)"
same,binding signal,ETV1,"1.51 fold enrichment (6-mer frequency, TF over GST control)"
